Results reported in article PMC4336329 (PLoS ONE, 2015).
About 14,000 (4.5%) of roughly 310,000 compounds showed an effect of 50% or more. The effect is printed as a negative number. Many of the other results were omitted from the sample, so strong results are more common in it than they were.

These compounds were tested against human ether-à-go-go-related gene (hERG) potassium channel (human, UniProt Q12809) (assay: primary screen, population patch clamp on CHO cells stably expressing hERG; higher = less effect of the substance).
human ether-à-go-go-related gene (hERG) potassium channel, sequence (Q12809 whole entry, looked up): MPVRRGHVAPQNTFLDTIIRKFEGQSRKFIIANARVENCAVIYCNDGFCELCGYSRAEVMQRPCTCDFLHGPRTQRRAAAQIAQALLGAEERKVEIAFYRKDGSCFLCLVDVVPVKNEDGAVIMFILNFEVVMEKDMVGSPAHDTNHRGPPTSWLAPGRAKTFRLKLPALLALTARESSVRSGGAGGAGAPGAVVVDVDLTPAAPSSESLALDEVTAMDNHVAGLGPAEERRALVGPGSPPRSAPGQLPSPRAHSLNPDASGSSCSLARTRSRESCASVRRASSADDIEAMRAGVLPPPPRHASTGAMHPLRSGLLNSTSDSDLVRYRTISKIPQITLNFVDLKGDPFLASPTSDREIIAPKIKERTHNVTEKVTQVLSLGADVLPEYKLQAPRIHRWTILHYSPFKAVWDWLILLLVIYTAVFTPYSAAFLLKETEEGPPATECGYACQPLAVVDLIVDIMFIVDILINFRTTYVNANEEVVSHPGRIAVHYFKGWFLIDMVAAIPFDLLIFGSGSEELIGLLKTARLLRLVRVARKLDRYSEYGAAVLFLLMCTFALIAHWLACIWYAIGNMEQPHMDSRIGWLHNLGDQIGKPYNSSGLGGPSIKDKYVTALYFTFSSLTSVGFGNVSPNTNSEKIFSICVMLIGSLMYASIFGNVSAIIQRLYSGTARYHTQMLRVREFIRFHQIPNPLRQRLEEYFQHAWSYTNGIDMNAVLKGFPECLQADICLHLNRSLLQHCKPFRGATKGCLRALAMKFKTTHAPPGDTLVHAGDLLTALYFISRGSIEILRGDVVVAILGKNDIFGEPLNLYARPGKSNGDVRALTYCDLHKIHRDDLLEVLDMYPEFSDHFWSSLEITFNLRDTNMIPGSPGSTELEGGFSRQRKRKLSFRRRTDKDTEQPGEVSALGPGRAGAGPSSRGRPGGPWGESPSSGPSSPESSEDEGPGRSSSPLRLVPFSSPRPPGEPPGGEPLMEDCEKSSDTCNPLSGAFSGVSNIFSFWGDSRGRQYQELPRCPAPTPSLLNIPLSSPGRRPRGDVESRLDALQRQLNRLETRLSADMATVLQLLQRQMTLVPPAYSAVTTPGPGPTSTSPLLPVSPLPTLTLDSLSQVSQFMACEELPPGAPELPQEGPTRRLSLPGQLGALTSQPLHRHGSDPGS
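Note: peak tail current of the secondary pulse compared with the same well before compound.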

SMILES	hERG current change (%, negative = inhibition) at 10uM [%]
COc1ccc(C(=O)N/C(=C\c2cn(C)c3ccccc23)C(=O)NCCCn2ccnc2)cc1	26.3
Cc1cccc(-c2nc3ccc(C(=O)NCCN4CCN(C)CC4)cc3nc2-c2cccc(C)c2)c1	-11.7
O=C(CSc1nnc(-c2cccnc2)n1-c1ccccc1)Nc1ccc2c(c1)OCO2	-6.74
CC(C)(C)NC(=O)C(c1cccs1)N(Cc1ccco1)C(=O)c1csnn1 (centres unmarked)	-1.46
CN1CCC(N(C)C(=O)c2cc(-c3ccccc3Cl)nc3ccccc23)CC1.Cl	-84.3
C/C(=N\N=c1/sc2ccccc2n1C)c1ccc(N2CCOCC2)cc1	18.9
O=C(COc1ccc(Cl)cc1)NCc1n[nH]c(=O)c2ccccc12	-13
Cc1ccc(C(=O)NC2CCN(CC(=O)Nc3cccc([N+](=O)[O-])c3)CC2)cc1	-71.4
O=C(NCCNC1CCN(Cc2ccccc2)CC1)c1cccs1	-15.2
COc1ccccc1NC(=O)c1oc2ccc(C)cc2c1C	14.1
CCN1CCN(c2c(Cl)cccc2NC(=O)c2ccc([N+](=O)[O-])o2)CC1	-73.9
O=S(=O)(N1CCOCC1)N1CCN(c2ccccc2F)CC1	-8.17
C=CCNC(=O)c1ccc2c3n(nc2c1)-c1ccc(C)cc1CO3	-24.6
O=C(CCc1nnc2ccc(NCc3ccc(F)cc3)nn12)N1CCC2(CC1)OCCO2	-0.229
CCN1CCCC1CNC(=O)Cn1cc2c(n1)CCC(C)C2 (centres unmarked)	5.4
CCN(CC)CCCN1C=C2C(=O)C(C)(OC(=O)CCc3ccccc3)C(=O)C=C2C=C1c1ccc(C#N)cc1 (centres unmarked)	-37.6
O=[N+]([O-])c1ccc(/C=N/Nc2nc(-c3ccccc3)c3cc(Br)ccc3n2)o1	-4.84
CN(CC(=O)Nc1cccc([N+](=O)[O-])c1)S(=O)(=O)c1ccccc1	-51.9
CCN(CCCNC(=O)C1CCC(=O)N1Cc1ccccc1Cl)c1cccc(C)c1 (centres unmarked)	-64.5
Br.Cn1c(=N)n(CC(=O)c2ccc(Br)cc2)c2ccccc21	-41
Cc1ccc(Nc2nc(N)nc(CN3CCC(C)CC3)n2)c(C)c1	-57.8
COC(=O)CCC(=O)OC1(C)C(=O)C2=CN(C3CC3)C(c3ccc(OC)cc3)=CC2=C(Br)C1=O (centres unmarked)	14.4
Cn1c(=O)c(=O)n(C)c2cc(S(=O)(=O)N3CC(=O)N(CCc4ccccc4)C(=O)C3)ccc21	19.4

SMILES	hERG current change (%, negative = inhibition) at 10uM [%]
COc1ccc(Cl)cc1N(CC(=O)N1CCN(Cc2ccccc2)CC1)S(C)(=O)=O	-7.28
COc1ccccc1NS(=O)(=O)c1ccc2c(c1)NC(=O)CC(=O)N2	14.5
CCOc1cc2[nH]c(=S)n(CCN3CCC(C)CC3)c(=O)c2cc1OCC	-51.2
C=CCn1c(SCC(=O)Nc2cccc3ccccc23)nc(O)c(CC)c1=O	3.7
COc1ccccc1N1CCN(CCNC(=O)Nc2cccc(C)c2C)CC1	-68.8
C#CC[N+]1(CC#Cc2ccccc2)CCCC1.[I-]	-1.53
Cc1nnc(Sc2cc(C(=O)NCCCN(C)Cc3ccccc3)c3ccccc3n2)s1	-56.2
COc1cccc(-n2nnc(S(=O)(=O)c3ccc(C)cc3)c2N)c1	10.5
Cc1ccc(C)c(NS(=O)(=O)c2ccc(-c3cnc(C4CC4)o3)cc2)c1	4.27
Cl.c1ccc(COc2cccc(CNCc3ccccn3)c2)cc1	-45.2
CC(=O)Nc1ccc(Sc2ccccc2C(=O)O)c(C(=O)O)c1	19.4
O=C(Nc1ccc(F)cc1)C1CCCN(S(=O)(=O)c2cccc3cccnc23)C1 (centres unmarked)	-49.3
COc1cccc(NC(=O)N(Cc2cc3cc(C)cc(C)c3[nH]c2=O)CC2COCCO2)c1 (centres unmarked)	4.85
CS(=O)(=O)N1CCN(c2ccnc3cc(Cl)ccc23)CC1	-78.6
C=CCOc1ccc2ccccc2c1CNn1cn[nH]c1=S	-8.17
O=C(CSc1ccccn1)Nc1cccc(NC(=O)CSc2ccccn2)n1	-11.9
O=C(c1cc(COc2c(F)cccc2F)on1)N1CCC(c2ccccc2F)C1 (centres unmarked)	20.4
COc1ccc(NC(=O)CSc2nccn2Cc2ccco2)cc1OC	11.3
Br.Cn1c(=N)n(CC(=O)c2ccc(F)cc2)c2ccccc21	-23.2
Cc1ccsc1-c1nc(CN2C[C@@H](C)O[C@@H](C)C2)c(C)o1	17.5
CC(C(O)c1ccc(O)cc1)N1CCC(Cc2ccccc2)CC1.O=C(O)C(O)C(O)C(=O)O (centres unmarked)	-71.4
COc1cccc(N2CCN(S(=O)(=O)c3cc4c(cc3Cl)NC(=O)CO4)CC2)c1	12
CCOC(=O)c1ccc(NC2c3ccccc3C(=O)N2c2cccnc2)cc1 (centres unmarked)	-57

SMILES	hERG current change (%, negative = inhibition) at 10uM [%]
CC(C)CN1CCN(Cc2ccc(F)cc2Cl)CC1CCO (centres unmarked)	-34.4
COc1ccc(CCNC(=O)Cc2ccc([N+](=O)[O-])cc2)cc1OC	-11.6
CCOc1ccc(C(=O)NCC(=O)NCC(c2ccc(OC)cc2)N2CCCC2)cc1 (centres unmarked)	-4.71
O=C(NCCc1ccccc1)/C(=C/c1ccco1)c1ccccc1	-13.8
CCn1c(SCC(=O)Nc2c(C#N)cnn2-c2ccccc2)nnc1-c1cccs1	-13.6
NC(=O)C1CCN(c2cc(Cl)ccc2[N+](=O)[O-])CC1	3.89
Cc1ccc(C(=O)N/C(=C\c2ccc(-c3ccccc3[N+](=O)[O-])o2)C(=O)NCCCN2CCOCC2)cc1	-61.9
Cc1nc(SCc2c(Cl)cccc2Cl)nc(OC(=O)N(C)C)c1C	-4.32
Cc1sc(NC(=O)c2ccco2)c(C(c2ccncc2)N2CCOCC2)c1C (centres unmarked)	-37.1
CC(=O)c1cccc(CN2CCC(CO)(Cc3ccccc3)CC2)c1	-22.9
O=C(CN1CCN(c2ccccn2)CC1)Nc1ccc(Br)cc1	-57.7
NC(=O)c1nn(-c2ccccc2)nc1N	0.947
COc1ccc(C2(O)CCN(CC(=O)Nc3nc(-c4ccccc4)cs3)CC2)cc1	-10.1
O=[N+]([O-])c1ccc2c(c1)OCCOCCOCCOCCOCCOCCO2	-64.1
c1ccc2c(-c3nnc(SCc4cn5ccccc5n4)o3)c[nH]c2c1	-4.5
CCOC(=O)/C=C/c1ccc2c(c1)S(=O)(=O)N(Cc1ccc(OC)cc1)[C@H]2CC(=O)OCC	-18.2
CCN1CCN(CCOc2ccc(Cl)cc2)CC1.O=C(O)C(=O)O	-34.3
COC(=O)c1cnc(Oc2ccc(NC(=O)NC(=O)c3c(OC)cccc3OC)cc2)cc1C(F)(F)F	-14.1
C/C(=N\NC(=O)CNc1ccc(F)cc1)c1cc2ccccc2o1	-26.6
CCOc1ccc(-n2cc(-c3ccccc3)c3c(=O)[nH]cnc32)cc1	17.2
COc1ccccc1C(=O)NCC(=O)N1CC=C(c2ccccc2)CC1	6.76
CCCCn1nnc(NC(=O)c2ccc(-c3cccc(Cl)c3)o2)n1	-40.8
CCOC(=O)c1ccc(Nc2ncnc3ccc(C)cc23)cc1	6.65

SMILES	hERG current change (%, negative = inhibition) at 10uM [%]
NC(=O)/C(=C/c1ccco1)NC(=O)/C=C/c1ccccc1	-5.56
O=C(Nc1ccccc1OC(F)F)c1cccc(S(=O)(=O)N2CCCC2)c1	-23.6
COc1ccc(C(CCN2CCCC2)c2c(OC)cc(OC)c3c(-c4ccccc4)cc(=O)oc23)cc1 (centres unmarked)	-52.7
CC1CCCCN1C(=O)COC(=O)C1CCN(S(=O)(=O)c2c(Cl)cccc2Cl)CC1 (centres unmarked)	-56.4
CC1=C/C(=N\NC(=S)NCCc2ccccc2)CC(C)(C)C1	-4.83
O=C(O)C#Cc1cccc2ccccc12	29.8
COc1cccc(-n2c(SCC(=O)NCCC3=CCCCC3)nc3n[nH]c(C)c3c2=N)c1	-58.9
COc1ccc(NC(=S)N(CCCN2CCOCC2)Cc2ccccn2)cc1	-14.4
O=C(CN1C(=O)c2ccccc2C1=O)Nc1cc(C(=O)O)cc(C(=O)O)c1	7.72
Cc1ccc(S(=O)(=O)NCCS(=O)(=O)N2CCN(c3ccccc3)CC2)cc1	-1.5
O=C(c1cccc(F)c1)N1CCCN(C(=O)c2cccc(F)c2)CC1	-6.95
COc1ccc(Cn2c(=O)n(Cc3ccco3)c(=N)c3c4c(sc32)COC(C)(C)C4)cc1	-15.9
Cc1cc(NNC(=O)Nc2cccc(Cl)c2)nc2c1c(C)nn2C	3.56
COc1ccc(-c2[nH]ncc2CN(Cc2nccn2C)C(C)C)c(F)c1	-39.7
Cc1nn(-c2ccccc2)c(C)c1NC(=O)COC(=O)C1CC(=O)N(CCc2ccccc2)C1 (centres unmarked)	9.52
CCn1ncc(Br)c1C(=O)NC(C)c1ccccc1 (centres unmarked)	3.91
COc1cc(C(=O)NC(C)c2cnn(-c3ccccc3C)c2C)cc(OC)c1OC (centres unmarked)	-51
CCn1nc(C)cc1C(=O)N1CCCC(C(=O)c2ccc(Oc3ccccc3)cc2)C1 (centres unmarked)	-9.04
O=C(CN1CCC(c2nc3ccccc3s2)CC1)NCc1cccs1	-37.2
COc1cccc(C(=O)Nc2ccccc2C(=O)NC2CC2)c1	0.677
